# Measured values as given in PubChem BioAssay AID686978 (National Center for Advancing Translational Sciences (NCATS), 2013).
# In all, about 420,000 compounds went through this assay and about 64,000 (15%) were called active. Roughly 27% stayed inconclusive and do not appear here. The call rests on the fitted dose curve; in most records, active means well fitted inhibition curve with a large enough effect; inconclusive means small, poorly fitted or top-dose-only effect; inactive means flat fitted curve, though single readings scatter. Not all results are given here.
# Assay: qHTS for Inhibitors of human tyrosyl-DNA phosphodiesterase 1 (TDP1): qHTS in cells in absence of CPT; further: nearly all actives have a fitted effect of over 55% in size
# Conditions: DT40 Tdp1-/- hTDP1 cells, no CPT, ATP luminescence, 48 h; activity change, negative = growth inhibition: at 46.2 µM (top of the series)
# Outline: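 Luminescent ATP content (CellTiter-Glo) served as the growth readout. Knockout chicken DT40 cells expressing human TDP1 were exposed to compounds without camptothecin for a minimum 48 hr at 37 °C.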
# On the % scale 0 is the no-effect control and ±100 the full control effect; potency means the concentration at half of the fitted maximal effect.
Compound,"activity change, negative = growth inhibition",Potency
COC(=O)c1ccc(CNC(=O)C2CCC(=O)N(Cc3ccccn3)C2)cc1 (stereo not given),6.62% (inactive),
Cc1ccccc1NC(=O)CCNS(=O)(=O)c1ccc2[nH]c(=O)oc2c1,-1.56% (inactive),
CCc1c(O)nc(SCC(=O)N2CCCCC2)n(-c2ccccc2C)c1=O,-13.4% (inactive),
COc1cc(OC)c(NC(=O)C2CCCN2C(=O)OCc2ccccc2)cc1Cl (stereo not given),11.7% (inactive),
CN1C(=O)/C(=C\c2ccc(-c3ccccc3)o2)SC1=S,-28.6% (inactive),
CCCCCc1ccc(-c2ccc(OCC)cc2)nc1,-15.2% (inactive),
CCn1nnnc1SCC(=O)c1ccc(C)cc1C,-14.8% (inactive),
Cc1nc2nc(C)c(NS(=O)(=O)c3ccc(C(C)(C)C)cc3)c(=O)n2[nH]1,-14.5% (inactive),
CC(=O)N1CCN(CC(C)(C)NS(=O)(=O)c2ccc(C)cc2)CC1,17.7% (inactive),
O=C(Oc1ccccc1)c1ccc2nccnc2c1,2.88% (inactive),
CC1(C)CC(=O)c2cc(OCC(=O)NCC3CCCO3)ccc2O1 (stereo not given),-13.3% (inactive),
Cc1ccc(Cl)cc1N1CCN(C(=O)c2cn(C)c3ccc(S(=O)(=O)N(C)C4CCCCC4)cc3c2=O)CC1,-27.4% (inactive),
C[C@@H]1CN([C@H](C)CO)S(=O)(=O)c2ccc(C#C[C@@H](C)O)cc2O[C@@H]1CN(C)Cc1ccc(-c2ccccc2)cc1,,6.51 µM (active)
CC(=O)Nc1nc2c(s1)C(=O)NCC(C)(C)C2,5.92% (inactive),
Cc1nc2ccccc2c(=O)n1NC(=O)c1ccccc1,8.1% (inactive),
Cc1ccc(C(=O)O)cc1NC(=O)c1ccc(Cn2nc(C)c(Cl)c2C)o1,1.5% (inactive),
Cc1ccc(N(CC(=O)NC2CCCCC2)C(=O)CCCC(=O)Nc2ccccn2)c(C)c1,-18.2% (inactive),
O=c1oc2cc(O)ccc2cc1-c1ccc(F)cc1,,14.6 µM (active)
CN(CC1CCCO1)S(=O)(=O)c1ccc(C(=O)Nc2ccc([N+](=O)[O-])cc2)cc1 (stereo not given),,5.8 µM (active)
CNC(=O)c1ccsc1NC(=O)c1ccc(S(=O)(=O)N2CCOCC2)cc1,,23.1 µM (active)
CCOCCn1c(C(C)C)nc2ccccc21,-25.3% (inactive),
CC(C)c1ccc(NC(=O)Cn2nnc(C(=O)NCCc3ccccc3)c2N)cc1,5.52% (inactive),

Compound,"activity change, negative = growth inhibition",Potency
COc1cccc(C(CC(=O)NCCN2CCOCC2)NS(=O)(=O)c2ccc(C)cc2)c1OC (stereo not given),10.7% (inactive),
Cc1noc(C)c1COc1ccc2ccc(=O)oc2c1,1.31% (inactive),
COc1ccccc1NC(=O)CCC(=O)N1CC(C)Oc2ccc(C)cc21 (stereo not given),,16.4 µM (active)
O=C1CCC(=O)N1CCC(=O)N(C(=O)NC1CCCCC1)C1CCCCC1,-19.6% (inactive),
CN(O)C(=S)c1ccccc1,,0.164 µM (active)
CC(C)Oc1ccc(C2NC(=O)NC2=O)cc1 (stereo not given),1.33% (inactive),
CC(Oc1ccccc1)C(=O)Nc1oc(-c2ccco2)c(-c2ccco2)c1C#N (stereo not given),-2.75% (inactive),
Cc1cccc(C(=O)O)c1[N+](=O)[O-],2.96% (inactive),
C[C@@H]1C(c2ccc(F)cc2)=NN(c2ccc(Br)cc2)[C@H]1C(=O)N1CCOC1=O,,20.6 µM (active)
O=C(CSC(=S)N1CCCCC1)c1c(F)cccc1F,,8.2 µM (active)
COc1cccc(/C=N/Nc2cc(C)nc(-c3ccccc3O)n2)c1O,,8.2 µM (active)
Cc1nnc(CN(C)Cc2cn[nH]c2-c2ccc(-c3ccccc3)cc2)o1,-6.06% (inactive),
CCc1ccc(OCC(=O)OC(C)C(=O)NC2CC2)cc1 (stereo not given),13.9% (inactive),
O=C1OC(NC(=O)c2ccccc2)C(N2CCOCC2)=C1Cl (stereo not given),-16.7% (inactive),
COc1ccc(C(O)(C2CCCCC2)C(CN2CCCC2)c2ccccc2)cc1 (stereo not given),,18.4 µM (active)
CCOC(=O)/C(C#N)=C/c1ccc(N2CCN(Cc3ccccc3)CC2)cc1,,20.6 µM (active)
COc1cc(C)c(CN2CCc3nnc(C(C)NC(=O)c4cccnc4)n3CC2)cc1C (stereo not given),-1.75% (inactive),
O=C(c1cccs1)N1CCCC(c2nc(-c3ccc(F)cc3)no2)C1 (stereo not given),,16.4 µM (active)
COc1cccc(OCc2cc(C(=O)N3CCN(C(=O)c4ccco4)CC3)no2)c1,-24.7% (inactive),
CCCCN(C(=O)c1cccc(N2C(=O)c3ccccc3C2=O)c1)c1c(N)n(CCCC)c(=O)[nH]c1=O,17.5% (inactive),
CC(C)(C)S(=O)(=O)N1Cc2cc(CO)cc(CCO)c2[C@H]1CCO,-7.27% (inactive),
CSc1nsc(SCC(=O)Nc2cc(C(=O)O)ccc2C)n1,26.8% (inactive),

Compound,"activity change, negative = growth inhibition",Potency
O=c1[nH]n2c(=O)c3c([nH]c2c1N=Nc1ccccc1)CCC3,-20.5% (inactive),
CC(=O)OC(C(=O)NC1CCCCC1)c1ccccc1 (stereo not given),-1.29% (inactive),
COc1ccc(S(=O)(=O)NCCc2c[nH]c3ccccc23)cc1OC,-9.05% (inactive),
CC(=O)N(C)c1ccc(NC(=O)Nc2cccc3ccccc23)cc1,5.69% (inactive),
CC(C)(C)C(=O)CSc1ccc(S(=O)(=O)N2CCCC2)cn1,-12% (inactive),
CCCC(=O)Nc1cccc(NC(=S)NC(=O)C(C)Oc2ccc(Cl)cc2Cl)c1 (stereo not given),-24.7% (inactive),
O=C(CNC(=O)c1ccccc1Br)NCCSc1ccc(Br)cc1,,18.4 µM (active)
COc1ccccc1CN1CCNC(=O)C1CC(=O)N(C)CC1CCOCC1 (stereo not given),17.6% (inactive),
CN1CC(O)c2cc(N=NC(N)=O)c(O)cc21 (stereo not given),-2.16% (inactive),
Cc1ccc(OCC(=O)N2CCN(S(=O)(=O)c3ccc(Cl)s3)CC2)cc1C,-26.5% (inactive),
N[C@@H](C(=O)O)c1ccc(P(=O)(O)O)cc1,-0.85% (inactive),
O=S(=O)(c1ccc(F)cc1)n1ccc(-c2cnc(-c3ccccc3)s2)n1,-24.7% (inactive),
Cc1ccc(-c2nc3ccccn3c2Nc2c(C)cccc2C)o1,,18.4 µM (active)
Cc1cc(C)n(-c2c(F)c(F)c(COC(=O)c3ccccc3)c(F)c2F)n1,-20.9% (inactive),
Cc1ccc(Cc2cnc(N)s2)o1,-4.35% (inactive),
Cc1ccc(S(=O)(=O)NCCSc2ccccc2)cc1[N+](=O)[O-],-20.9% (inactive),
Cc1c(NC(=O)c2cc(=O)c3ccccc3o2)c(=O)n(-c2ccccc2)n1C,0.865% (inactive),
Nc1cc(N)nc(SCc2cccc(F)c2)n1,2.63% (inactive),
CC1(C)O[C@@H]2CC3C4C[C@H](F)C5=CC(=O)C=CC5(C)C4C(O)CC3(C)[C@]2(C(=O)CO)O1 (stereo not given in full),-13.1% (inactive),
COc1ccc2[nH]c3c(c2c1)CCN1C(=O)C(CC(=O)NCCc2ccccn2)C[C@H](C(=O)N2CCOCC2)[C@@]31C (stereo not given in full),-1.15% (inactive),
COc1ccc(C(C(=O)NC(C)(C)C)N(C(=O)Cn2nnc3ccccc32)c2ccc(C(C)=O)cc2)cc1O (stereo not given),-0.0142% (inactive),
